Records with an inconclusive call do not appear. Calls of active or inactive are those of the source. Unless noted, the call rests on the fitted dose curve; in most records, active means well fitted curve in the direction sought with a large enough effect in the repeat runs; inconclusive means weak or mixed curves; inactive means no such curve, though single readings can be large; an effect the other way counts as inactive or inconclusive.
Tests used:
[1] = molecular target: Aryl hydrocarbon receptor (Homo sapiens) (UniProt P35869); test: qHTS assay to identify small molecule that activate the aryl hydrocarbon receptor (AhR) signaling pathway (AID 743085);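 further: HG2L7.5c1 human HepG2 liver cells with stably integrated DRE-driven firefly reporter; series mostly up to about 70 µM; nearly all actives have a fitted effect of over 15% in size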
Summary of the method: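 Cell line HG2L7.5c1 (human hepatoma, 20× DRE-luc). Plated, 5 h 37C, compound/DMSO added, 24 h 37C. CellTiter-Fluor 30 min 37C → fluorescence; then ONE-Glo 30 min RT → luminescence.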

[2] = qHTS assay to identify small molecule that activate the aryl hydrocarbon receptor (AhR) signaling pathway - cell viability counter screen (AID 743086);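 further: HepG2 liver cells carrying the AhR DRE luciferase reporter; series mostly up to about 70 µM; nearly all actives have a fitted effect of over 45% in size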
Summary of the method: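 Cytotoxicity counter screen: CellTiter-Fluor signal (30 min, 37 C) in 4000 HepG2 cells/well carrying the DRE-luciferase reporter, following 24 h compound exposure at 37 C.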

[3] = molecular target: Peroxisome proliferator-activated receptor gamma (Homo sapiens) (UniProt P37231); test: qHTS assay to identify small molecule agonists of the peroxisome proliferator-activated receptor gamma (PPARg) signaling pathway (AID 743094; active means well fitted activation curve with a large enough effect in the signal ratio in the repeat runs, not every such curve was filed as active; the % refers to the signal ratio)
Summary of the method: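 Cell-based bla reporter, HEK293H background, PPARg-driven UAS. Pre-incubation 5 h, 37C, 5% CO2. Compound 17 h, 37C. Substrate 1 h RT; fluorescence.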

[4] = molecular target: Peroxisome proliferator-activated receptor gamma (Homo sapiens) (UniProt P37231); test: qHTS assay to identify small molecule antagonists of the peroxisome proliferator-activated receptor gamma (PPARg) signaling pathway (AID 743191; calls by dose curve; further: series mostly up to about 63 µM; nearly all actives have a fitted effect of over 30% in size)
Summary of the method: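 Beta-lactamase reporter under UAS control in HEK293H PPARg-bla cells; compound treatment 17 h at 37C. Read-out: fluorescence intensity after 1 h room-temperature incubation with LiveBLAzer B/G FRET substrate.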

[5] = qHTS assay to identify small molecule antagonists of the peroxisome proliferator-activated receptor gamma (PPARg) signaling pathway - cell viability counter screen (AID 743194); further: nearly all actives have a fitted effect of over 55% in size
Summary of the method: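 Viability was measured as CellTiter-Glo luminescence in GeneBLAzer PPARg UAS-bla HEK293H cells. These cells had been exposed 17 h at 37 C to compounds together with rosiglitazone at 50 nM final, with the beta-lactamase readout taken in the same wells.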

[6] = qHTS assay for small molecule agonists of the antioxidant response element (ARE) signaling pathway (AID 743202; active means well fitted activation curve with a large enough effect in the signal ratio in the repeat runs, not every such curve was filed as active; the % refers to the signal ratio)
Summary of the method: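 After 16 hours of compound treatment at 37 C, HepG2 cells with a stably integrated ARE-driven beta-lactamase reporter were loaded 2 hours at room temperature with LiveBLAzer B/G FRET substrate and fluorescence intensity measured.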

[7] = qHTS assay for small molecule agonists of the antioxidant response element (ARE) signaling pathway - cell viability counter screen (AID 743203; calls by dose curve; further: nearly all actives have a fitted effect of over 55% in size)
Summary of the method: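 Measured in the same wells as the beta-lactamase ARE reporter, this read-out is CellTiter-Glo luminescence from HepG2 ARE-bla cells given compounds for 16 hrs.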

[8] = qHTS assay for small molecule activators of the heat shock response signaling pathway (AID 743210; active means well fitted activation curve with a large enough effect in the signal ratio in the repeat runs, with a control signal flat, not every such curve was filed as active; the % refers to the signal ratio; further: series mostly up to about 63 µM)
Summary of the method: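 Compound exposure lasted 5 h at 37 C in HeLa cells carrying a heat-shock-element-driven beta-lactamase reporter. Read-out: fluorescence intensity after 2.5 h room-temperature loading with LiveBLAzer B/G FRET substrate.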

[9] = qHTS assay to identify small molecule agonists of the peroxisome proliferator-activated receptor delta (PPARd) signaling pathway - cell viability counter screen (AID 743211); further: nearly all actives have a fitted effect of over 55% in size
Summary of the method: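 HEK293H PPARd-bla, 3000 cells/well; 5 h preincubation 37C/5% CO2; cpd in DMSO, 17 h 37C; B/G FRET substrate 2 h RT; CellTiter-Glo 30 min RT, luminescence.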

[10] = molecular target: Peroxisome proliferator-activated receptor delta (Homo sapiens) (UniProt Q03181); test: qHTS assay to identify small molecule agonists of the peroxisome proliferator-activated receptor delta (PPARd) signaling pathway (AID 743212; calls by dose curve;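 further: HEK293H cells with PPARd UAS beta-lactamase reporter GeneBLAzer system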)
Summary of the method: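 Beta-lactamase reporter readout: a ratiometric FRET signal from the LiveBLAzer substrate after 2 h at room temperature. Compound exposure at 37 °C in PPARδ-bla HEK293H cells driven by an upstream activator sequence.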

[11] = qHTS assay to identify small molecule antagonists of the peroxisome proliferator-activated receptor delta (PPARd) signaling pathway - cell viability counter screen (AID 743213); further: nearly all actives have a fitted effect of over 50% in size
Summary of the method: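 PPARd-bla HEK293H cells (3000/well) got compound plus 300 nM L165041 agonist for 17 h at 37 C. Viability in the same wells came from CellTiter-Glo luminescence after 30 min at room temperature.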

[12] = molecular target: Peroxisome proliferator-activated receptor delta (Homo sapiens) (UniProt Q03181); test: qHTS assay to identify small molecule antagonists of the peroxisome proliferator-activated receptor delta (PPARd) signaling pathway (AID 743215; active means well fitted inhibition curve with a large enough effect in the signal ratio in the repeat runs, not every such curve was filed as active; the % refers to the signal ratio;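 further: cells stimulated with agonist L165041 at 300 nM final during compound exposure; series mostly up to about 62 µM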)
Summary of the method: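 Fluorescence from cleaved LiveBLAzer B/G FRET substrate (2 h, room temperature) reports PPARd-driven beta-lactamase in HEK293H UAS-bla cells. Cells had been treated 17 h at 37 C with compound plus 300 nM final L165041.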

[13] = qHTS assay to identify small molecule agonists of the farnesoid-X-receptor (FXR) signaling pathway - cell viability counter screen (AID 743218); further: nearly all actives have a fitted effect of over 45% in size
Summary of the method: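 Readout: CellTiter-Glo luminescence, 30 min RT, multiplexed after the FXR-bla FRET reading. HEK 293T FXR-UAS-bla cells received compound 5 h post-plating and were incubated 16 h at 37 C.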

[14] = qHTS assay to identify small molecule antagonists of the farnesoid-X-receptor (FXR) signaling pathway - cell viability counter screen (AID 743221; active means well fitted cell-killing curve with a large enough effect in the repeat runs, not every such curve was filed as active; further: nearly all actives have a fitted effect of over 50% in size)
Summary of the method: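 Luminescence from CellTiter-Glo measures cytotoxicity in GeneBLAzer FXR-UAS-bla HEK 293T cells. Cells were exposed to compounds with 50 uM chenodeoxycholic acid (final) for 16 h at 37 C, in wells also used for the reporter readout.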

[15] = molecular target: Vitamin D3 receptor (Homo sapiens) (UniProt P11473); test: qHTS assay to identify small molecule agonists of the vitamin D receptor (VDR) signaling pathway (AID 743222; calls by dose curve)
Summary of the method: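 Following 4 h attachment at 37C, VDR-bla cells (2,000 per well) received DMSO-dissolved compounds or controls. After 16 h incubation, LiveBLAzer B/G FRET substrate was added and fluorescence read 2 h later at room temperature.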

[16] = molecular target: Vitamin D3 receptor (Homo sapiens) (UniProt P11473); test: qHTS assay to identify small molecule antagonists of the vitamin D receptor (VDR) signaling pathway (AID 743223; active means well fitted inhibition curve with a large enough effect in the signal ratio in the repeat runs, not every such curve was filed as active; the % refers to the signal ratio)
Summary of the method: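 Antagonist mode uses 1alpha,25-dihydroxyvitamin D3 at 3 nM final as stimulus. VDR-bla cells receive compounds in DMSO, incubate 16 h at 37C, then a beta-lactamase FRET substrate for 2 h at room temperature before fluorescence measurement.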

[17] = qHTS assay to identify small molecule agonists of the vitamin D receptor (VDR) signaling pathway - cell viability counter screen (AID 743224); further: series mostly up to about 63 µM; nearly all actives have a fitted effect of over 50% in size
Summary of the method: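 In parallel with the bla FRET readout, cytotoxicity toward VDR-bla cells after 16 h compound exposure was assessed by CellTiter-Glo, with luminescence recorded after a 30 min room-temperature incubation.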

[18] = qHTS assay for small molecule activators of the heat shock response signaling pathway - cell viability counter screen (AID 743209); further: nearly all actives have a fitted effect of over 50% in size
Summary of the method: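 Same-well multiplex: after 2.5 h room-temperature incubation with LiveBLAzer B/G substrate and fluorescence reading, CellTiter-Glo reagent was added to HSE-bla HeLa cells that had received compound for 5 h at 37 C; luminescence read after 30 min.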

[19] = molecular target: Bile acid receptor (Homo sapiens) (UniProt Q96RI1); test: qHTS assay to identify small molecule antagonists of the farnesoid-X-receptor (FXR) signaling pathway (AID 743217; active means well fitted inhibition curve with a large enough effect in the signal ratio in the repeat runs, not every such curve was filed as active; the % refers to the signal ratio)
Summary of the method: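 FRET fluorescence after 2 h room-temperature LiveBLAzer loading gives the readout. Prior step: FXR-bla HEK 293T cells, seeded and incubated 5 h, received test compounds plus 50 uM final CDCA for 16 h at 37 °C.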

[20] = molecular target: Bile acid receptor (Homo sapiens) (UniProt Q96RI1); test: qHTS assay to identify small molecule agonists of the farnesoid-X-receptor (FXR) signaling pathway (AID 743220; active means well fitted activation curve with a large enough effect in the signal ratio in the repeat runs, not every such curve was filed as active; the % refers to the signal ratio)
Summary of the method: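 FXR-UAS-bla HEK 293T cells carrying a UAS-driven beta-lactamase reporter were plated for 5 h at 37C/5% CO2, then exposed to DMSO-dissolved Tox21 10K compounds for 16 h at 37C. A LiveBLAzer B/G FRET substrate was loaded for 2 h at room temperature before fluorescence reading.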

Measured: Potency

Chain of Bile acid receptor (Homo sapiens) (Q96RI1 whole entry, looked up): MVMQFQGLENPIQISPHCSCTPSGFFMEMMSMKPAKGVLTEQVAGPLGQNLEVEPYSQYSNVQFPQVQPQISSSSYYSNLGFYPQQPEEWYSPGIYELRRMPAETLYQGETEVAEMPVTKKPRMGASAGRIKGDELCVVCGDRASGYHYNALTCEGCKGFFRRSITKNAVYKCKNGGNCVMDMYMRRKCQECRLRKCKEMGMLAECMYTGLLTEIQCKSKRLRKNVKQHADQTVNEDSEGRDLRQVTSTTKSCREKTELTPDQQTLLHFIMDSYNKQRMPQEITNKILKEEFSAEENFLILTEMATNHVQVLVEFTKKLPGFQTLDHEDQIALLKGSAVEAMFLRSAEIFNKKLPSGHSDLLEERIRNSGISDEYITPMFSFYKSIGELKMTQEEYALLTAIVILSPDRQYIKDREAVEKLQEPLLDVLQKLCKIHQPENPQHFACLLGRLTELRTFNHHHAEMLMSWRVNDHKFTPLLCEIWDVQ
Chain of Peroxisome proliferator-activated receptor gamma (Homo sapiens) (P37231 whole entry, looked up): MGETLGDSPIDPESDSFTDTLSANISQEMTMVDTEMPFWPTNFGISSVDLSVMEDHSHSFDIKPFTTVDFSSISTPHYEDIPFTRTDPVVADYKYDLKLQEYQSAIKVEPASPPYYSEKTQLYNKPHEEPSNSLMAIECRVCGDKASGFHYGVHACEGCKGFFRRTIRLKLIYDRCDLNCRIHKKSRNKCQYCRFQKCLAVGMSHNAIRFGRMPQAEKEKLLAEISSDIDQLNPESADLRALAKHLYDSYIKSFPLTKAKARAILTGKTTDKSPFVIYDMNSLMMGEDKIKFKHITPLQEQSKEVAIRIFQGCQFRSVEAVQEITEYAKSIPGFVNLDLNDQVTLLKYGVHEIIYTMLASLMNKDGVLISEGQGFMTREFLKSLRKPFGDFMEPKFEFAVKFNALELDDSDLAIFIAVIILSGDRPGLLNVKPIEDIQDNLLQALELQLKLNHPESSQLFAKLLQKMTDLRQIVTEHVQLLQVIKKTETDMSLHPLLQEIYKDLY
Chain of Vitamin D3 receptor (Homo sapiens) (P11473 whole entry, looked up): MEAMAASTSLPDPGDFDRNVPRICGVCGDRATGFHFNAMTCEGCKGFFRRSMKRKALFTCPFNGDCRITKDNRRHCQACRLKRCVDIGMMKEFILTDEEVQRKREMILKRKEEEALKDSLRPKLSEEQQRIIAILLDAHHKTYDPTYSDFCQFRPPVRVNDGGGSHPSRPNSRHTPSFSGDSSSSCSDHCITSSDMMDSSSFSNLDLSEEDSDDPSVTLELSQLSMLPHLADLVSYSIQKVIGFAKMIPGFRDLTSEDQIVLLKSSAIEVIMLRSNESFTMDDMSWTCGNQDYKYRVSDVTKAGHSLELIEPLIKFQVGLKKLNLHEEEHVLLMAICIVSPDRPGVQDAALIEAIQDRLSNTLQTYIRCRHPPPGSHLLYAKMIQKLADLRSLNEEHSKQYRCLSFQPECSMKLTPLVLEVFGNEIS
Chain of Aryl hydrocarbon receptor (Homo sapiens) (P35869 whole entry, looked up): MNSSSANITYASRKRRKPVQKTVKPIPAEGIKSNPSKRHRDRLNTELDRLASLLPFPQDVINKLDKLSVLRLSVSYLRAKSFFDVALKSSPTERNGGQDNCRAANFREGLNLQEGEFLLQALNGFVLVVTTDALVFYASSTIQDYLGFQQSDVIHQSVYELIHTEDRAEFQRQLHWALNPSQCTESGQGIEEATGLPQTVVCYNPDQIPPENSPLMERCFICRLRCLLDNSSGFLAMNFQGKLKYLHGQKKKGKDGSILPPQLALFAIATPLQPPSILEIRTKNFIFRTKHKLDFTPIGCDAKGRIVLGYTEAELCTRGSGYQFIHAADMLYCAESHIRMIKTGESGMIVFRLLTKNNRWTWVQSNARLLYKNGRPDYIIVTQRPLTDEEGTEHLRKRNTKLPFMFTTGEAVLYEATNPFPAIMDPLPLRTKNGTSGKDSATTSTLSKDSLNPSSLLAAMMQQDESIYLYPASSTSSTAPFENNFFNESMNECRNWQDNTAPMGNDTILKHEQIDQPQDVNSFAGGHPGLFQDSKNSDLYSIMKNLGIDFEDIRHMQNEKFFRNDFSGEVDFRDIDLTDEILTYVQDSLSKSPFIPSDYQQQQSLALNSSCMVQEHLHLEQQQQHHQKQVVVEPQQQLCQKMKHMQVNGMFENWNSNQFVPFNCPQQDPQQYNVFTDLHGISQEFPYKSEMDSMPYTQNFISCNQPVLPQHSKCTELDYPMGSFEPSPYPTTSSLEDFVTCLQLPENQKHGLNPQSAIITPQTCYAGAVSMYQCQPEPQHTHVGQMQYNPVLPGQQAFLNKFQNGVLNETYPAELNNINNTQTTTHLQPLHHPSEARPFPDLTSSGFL
Chain of Peroxisome proliferator-activated receptor delta (Homo sapiens) (Q03181 whole entry, looked up): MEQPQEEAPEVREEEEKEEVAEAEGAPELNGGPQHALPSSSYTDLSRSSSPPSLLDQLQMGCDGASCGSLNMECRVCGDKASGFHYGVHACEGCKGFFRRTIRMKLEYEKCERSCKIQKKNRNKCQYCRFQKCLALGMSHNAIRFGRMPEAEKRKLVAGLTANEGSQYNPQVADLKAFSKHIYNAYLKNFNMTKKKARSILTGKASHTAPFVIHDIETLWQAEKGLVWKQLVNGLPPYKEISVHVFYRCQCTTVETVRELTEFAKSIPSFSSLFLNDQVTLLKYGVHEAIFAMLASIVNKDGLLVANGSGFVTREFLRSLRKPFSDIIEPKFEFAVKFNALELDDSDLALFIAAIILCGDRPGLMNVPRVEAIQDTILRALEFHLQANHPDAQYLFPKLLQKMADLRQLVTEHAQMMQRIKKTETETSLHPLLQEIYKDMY

CCC(C(=O)OCCN(CC)CC)c1ccccc1 (stereo not given)
inactive: [1] | [2] | [3] | [4] | [5] | [6] | [7] | [8] | [9] | [10] | [11] | [12] | [13] | [14] | [15] | [16] | [17]

CCCCCCCCSCCO
inactive: [1] | [2] | [3] | [4] | [5] | [6] | [7] | [18] | [8] | [9] | [10] | [11] | [19] | [13] | [20] | [14] | [17]

C[Si]1(C)O[Si](C)(C)O[Si](C)(C)O1
inactive: [1] | [2] | [3] | [4] | [5] | [7] | [18] | [8] | [9] | [10] | [11] | [13] | [14] | [15] | [16] | [17]

N#C[C@@H]1C[C@@H]2C[C@@H]2N1C(=O)[C@@H](N)C12CC3CC(CC(O)(C3)C1)C2
inactive: [1] | [2] | [3] | [5] | [6] | [7] | [18] | [8] | [9] | [19] | [13] | [20] | [14] | [15] | [17]

CC(C)C(=O)O
inactive: [1] | [2] | [3] | [4] | [5] | [6] | [7] | [18] | [8] | [9] | [10] | [12] | [13] | [14] | [15] | [16] | [17]

C=CC(=C)CCCC(C)(C)OC(C)=O
inactive: [1] | [2] | [3] | [4] | [5] | [6] | [7] | [18] | [8] | [9] | [10] | [11] | [12] | [13] | [14] | [15] | [17]

O=C(CCCCCCCCC#CI)Oc1ccccc1
inactive: [1] | [2] | [3] | [5] | [6] | [7] | [18] | [8] | [9] | [11] | [12] | [19] | [13] | [20] | [14] | [15] | [16] | [17]

CCn1cc(C(=O)O)c(=O)c2cc(F)c(N3CCNCC3)nc21
inactive: [1] | [2] | [3] | [4] | [5] | [6] | [7] | [18] | [8] | [9] | [10] | [11] | [12] | [13] | [14] | [15] | [16] | [17]

From PubChem BioAssay (Tox21)
